# Screens deposited in PubChem BioAssay by National Center for Advancing Translational Sciences (NCATS).
# Most compounds without a hit are left out; they make up all but 11% or so of the library.
# Tau fibril ThT: blocks human tau fibril formation measured by thioflavin T | P10636 | Potency, µM (highest dose often 57.4 µM), without a hit: at the top dose activity, negative = inhibition, hits mostly inhibitors | 270,000 compounds, 2.1% hits | recombinant tau K18 P301L, heparin-induced fibrillization, ThT fluorescence | AID 1460; note: potency is the fitted concentration of half-maximal effect; nearly all actives have a fitted effect of over 55% in size
# Target sequence (P10636 561-689 P618L limits assumed): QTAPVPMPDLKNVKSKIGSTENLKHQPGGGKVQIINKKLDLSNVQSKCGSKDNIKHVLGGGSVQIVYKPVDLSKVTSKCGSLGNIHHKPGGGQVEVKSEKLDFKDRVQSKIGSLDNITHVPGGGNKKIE
#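 Using a mix of unlabeled (15 uM) and Alexa 594-labeled (0.24 uM) tau K18 P301L, heparin-triggered fibrillization over 6 hr at 37 C was scored by ThT fluorescence.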
# Coupling enz: counter-screen for Giardia aldolase inhibitors: coupling enzyme system; activity change, negative = inhibition, % at 58.2 µM, hits read low; AID 2472; coupling enzyme system counterscreen, AmpLite Red fluorescence; 290,000 compounds, 0.67% hits; in the data active = activity change below about -30%
#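 First, compound is pin-transferred into glyceraldehyde-3-phosphate coupling-enzyme reagent at 57.5 uM final and held 10 min at RT. Next, substrate, coupling system and AmpLite Red are added. After 20 min RT, fluorescence (525/598 nm) is read.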
# Tau fluor cs: counter-screen for tau fibril formation inhibitors; tau K18 P301L Alexa594 fluorescence, heparin fibrillization; 280,000 compounds, 0.93% hits; Potency, µM (titrated, usually from 57.7 µM), without a hit: at the top dose activity change, negative = decrease; AID 1463; note: potency is the fitted concentration of half-maximal effect; nearly all actives have a fitted effect of over 55% in size
#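 Human tau K18 P301L (15 uM unlabeled, 0.24 uM Alexa 594-labeled) in 100 mM sodium acetate pH 7 with 20 uM heparin, 6 hr at 37 C. ThT 30 uM added, 1 hr ambient; Alexa 594 FP and total fluorescence read at 555/632 nm.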
# Tau FP inhib: blocks human tau fibril formation measured by polarization; Potency, µM (series often up to 57.7 µM), for inactives: top-dose activity, negative = inhibition, usual class: inhibitors; 280,000 compounds, 0.39% hits; K18 P301L tau heparin fibrillization, Alexa594 FP, 6 h; P10636; note: potency is the fitted concentration of half-maximal effect; nearly all actives have a fitted effect of over 55% in size
#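 Human tau K18 […] P301L fragment, 15 uM unlabeled plus 0.24 uM Alexa 594-labeled tau (final), with compound and 20 uM heparin in 100 mM sodium acetate pH 7; 6 hr at 37 C, then Alexa 594 FP read.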
# G9a inh: blocks human histone lysine methyltransferase G9a | G9a H3K9 monomethylation, AlphaScreen, 2 h | 350,000 compounds, 8.8% hits | Potency, µM (titrated, usually from 102 µM), inactives show at the top dose activity, negative = inhibition, usual class: inhibitors | Q96KQ7; note: potency is the fitted concentration of half-maximal effect; nearly all actives have a fitted effect of over 75% in size
# Target sequence (Q96KQ7 913-1193 limits assumed): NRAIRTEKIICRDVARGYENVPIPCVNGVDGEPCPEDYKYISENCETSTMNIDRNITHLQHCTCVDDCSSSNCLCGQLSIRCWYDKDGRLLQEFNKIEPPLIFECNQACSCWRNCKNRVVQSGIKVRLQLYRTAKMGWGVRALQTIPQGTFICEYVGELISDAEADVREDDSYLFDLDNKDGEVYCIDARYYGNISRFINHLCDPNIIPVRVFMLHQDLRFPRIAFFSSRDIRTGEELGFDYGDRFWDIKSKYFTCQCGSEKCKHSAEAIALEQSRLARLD
#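 AlphaScreen read-out: biotin-H3K9 peptide (500 nM) methylation by 20 nM enzyme with 20 uM SAM, 2 h at room temperature after 15 min compound preincubation; anti-monomethyl H3K9 antibody plus donor/acceptor beads, 10 min dark.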
# Sfp PPTase inh: blocks B. subtilis Sfp PPTase activity; Q9F4F7; Biochemical Sfp PPTase activity, qHTS; Potency, µM, for the others: largest response in the series, negative = inhibition, most hits filed as inhibitors; 310,000 compounds, 3.5% hits;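 note: the enzyme is Sfp with the accession as filed and its product quenches rhodamine fluorescence; potency is the fitted concentration of half-maximal effect; 0% = enzyme reaction without inhibitor and -100% = no enzyme wells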
#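 With Hepes-Na pH 7.6 buffer containing 10 mM MgCl2, Sfp (15 nM) modified BHQ-2-YbbR (12.5 uM) using rhodamine-CoA (5 uM). Two reads 30 minutes apart at 525/598 nm yielded each well's rate.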
# Numbers without * were called inactive; ? = inconclusive; / = not tested or not shown; ! = not active in a repeat; [ ] = another dose, or the depositor's remark. Unless noted, calls come from the whole dose curve; as a rule, active = well fitted curve in the direction sought with a large enough effect; inconclusive = small, poorly fitted or top-dose-only effect, or another doubt; inactive = no such curve, though single readings can be large; an effect the other way counts as inactive or inconclusive. Unless noted, % is set by controls: 0 for no effect and ±100 for the full control effect.
SMILES,Tau fibril ThT,Coupling enz,Tau fluor cs,Tau FP inhib,G9a inh,Sfp PPTase inh
Oc1ccc(-c2ccccc2)cc1CN1CCCCCC1,/,2,/,/,-2%[2.33 µM],89µM*
O=C(Oc1cccc(C(=S)N2CCOCC2)c1)c1ccc([N+](=O)[O-])cc1[N+](=O)[O-],/,-12,/,/,25µM*,?
Fc1ccc2[nH]c3c(N4CCc5ccccc5C4)ncnc3c2c1,-6%,3,?,-4%,/,-2%
Cc1cc(C)nc(-n2nc(C)c3c2N(Cc2ccccc2)C(=O)CC3c2ccc(Cl)cc2)n1 (centres undefined),2%,/,7%,10%,-25%[59 µM],/
C/C(=N\NS(=O)(=O)c1c(C)cc(C)cc1C)c1ccncc1,/,/,/,/,8.9µM*,-20%
Oc1ccc(O)c(Cc2nc3ccccc3[nH]2)c1,?,-3,?,-6%,3.2µM*,35µM*
COc1ccc(N2CCN(c3ncnc4onc(-c5ccc(F)cc5)c34)CC2)cc1,-17%,/,?,13%,18µM*,/
CCOC(=O)C1CCN(Cc2cc(C(C)(C)C)c(O)c(C(C)(C)C)c2)CC1,5%,0,-2%,6%,56µM*,?
COCCN(C(=O)CSc1nnc(-c2ccccc2C)n1C)c1c(N)n(Cc2ccccc2)c(=O)[nH]c1=O,-7%,0,-4%,-10%,8.9µM*,6%
CC1(C)Cc2c(sc(NC(=O)C(=O)N3CCCCC3)c2C(=O)O)CO1,/,/,/,/,/,-7%
O=C(NC(=S)Nc1ccc2c(c1)OCCO2)c1ccccc1,?,3,-16%,-2%,40µM*,-8%
Cc1nnc(SCC(=O)Nc2cccc(C(F)(F)F)c2)n1Cc1ccco1,9%,2,-3%,-3%,-48%[59 µM],40µM*
CC(C)(C)C1CCC(=NNc2ccc(S(N)(=O)=O)cc2[N+](=O)[O-])CC1 (centres undefined),13µM*,-4,?,11%,25µM*,14%
O=C(NC1CCCCC1)c1cc(Nc2cccc(C(F)(F)F)c2)nc2ccccc12,8%,/,-24%,?,-1%[59 µM],/
COc1cccc(/C=C/c2nc(C#N)c(N3CCCCC3)o2)c1,?,/,?,8%,?,/
COc1ccc(N2CCN(c3ncnc4nc[nH]c34)CC2)cc1,18µM*,2,-24%,11%,-18%,5%
NC(=O)C[C@@H]1NC(=O)c2cc([N+](=O)[O-])cc(F)c2NCCCC[C@@H](C(N)=O)NC(=O)[C@H](CO)NC1=O,4%,4,-3%,0%,50µM*,3%
Cc1ccc(C)c(NC(=O)CCC(=O)NNC(=S)Nc2ccccc2)c1,5%,-1,-6%,-8%,50µM*,12%
Cc1cc(C)cc(NC(=O)c2sc3nc4n(c(=O)c3c2C)N=C(c2ccc(F)cc2)CS4)c1,-10%,/,-3%,-7%,10%[59 µM],/
Cc1ccc(NC(=O)C2CCCN(c3ncnc4onc(C)c34)C2)c(Cl)c1 (centres undefined),-6%,/,-12%,-7%,-19%[59 µM],/
O=C(NCCc1nc2ccccc2n1CCOc1ccc(Cl)cc1)C1CCCCC1,?,/,-1%,18%,10%[59 µM],/
COc1cc(CN2CCN(c3cccc(C)c3C)CC2)cc([N+](=O)[O-])c1O,?,6,-11%,4%,11µM*,-9%
CCOc1ccccc1NC(=O)N1CC(CC)Oc2ccccc21 (centres undefined),-9%,/,3%,-1%,-29%[59 µM],/
Cn1c(=O)c2cn(Cc3ccc(Cl)cc3)cc2n(C)c1=O,10%,-4,5%,1%,16µM*,12%
CNC(=O)N(O)C1N(/N=C/c2ccccc2O)C(=S)SC1(C)C (centres undefined),-11%,-5,-12%,-1%,/,45µM*
SMILES,Tau fibril ThT,Coupling enz,Tau fluor cs,Tau FP inhib,G9a inh,Sfp PPTase inh
Cc1cc(Br)ccc1OCCCCN1CCC(C)CC1,-6%,0,-6%,-7%,11µM*,-8%
COc1ccc([C@@H]2[C@H]3CN(C(C)=O)CC=C3C(C#N)=C(N)C2(C#N)C#N)c2ccccc12,?,-6,-12%,?,45µM*,10%
Cn1c(=O)[nH]c(=O)c2c1nc(Br)n2C/C=N/Nc1ccccc1,-18%,-1,-14%,-11%,?,56µM*
Cc1ccc(NC(=O)CSc2nc(=O)n(CCCN(C)C)c3c2CCC3)c(C)c1,/,/,/,/,-27%,/
C=CCN1C(=O)CN=C1Nc1cc(C)cc(C)c1,-3%,1,-6%,4%,?,-12%
O=[N+]([O-])c1cc(CN2CCCC2)ccc1Sc1ccc(Cl)cc1,-10%,-1,-14%,1%,35µM*,2%
Cc1cc(C)cc(NC(=O)c2cc(S(=O)(=O)N3CCCCC3)c[nH]2)c1,-1%,/,-9%,-8%,0%[59 µM],/
N#CC(c1nc2ccccc2nc1N1CCOCC1)S(=O)(=O)c1ccccc1 (centres undefined),-18%,8,-21%,-3%,?,16%
CC(=O)Nc1cccc(C(=O)NC(C)c2ccc(-n3ccnc3)cc2)c1 (centres undefined),/,2,/,/,45µM*,7%
Cc1ccc(C)c(N=Cc2ccc(-c3ccc([N+](=O)[O-])cc3)o2)c1,-18%,-7,?,14%,35µM*,19%
COc1ccccc1N1CC(C)(C)C(=O)N(C(=O)c2ccc(Cl)cc2)C1=S,?,-3,-23%,0%,40µM*,20%
CC1CC1c1ccc(/C=C(\C#N)C(=O)Nc2ccc(Cl)cc2Cl)o1 (centres undefined),?,0,-13%,-13%,-5%[59 µM],56µM*
Cc1ccc(N2C(=O)/C(=C\c3ccco3)SC2=S)cc1,-13%,-9,-18%,-2%,-6%[12.7 µM],14µM*
CCOc1ccccc1/C=N/N1CCN(Cc2ccccc2)CC1,/,-1,/,/,/,-25%
CNC(=S)NNC(=O)c1sc(-c2cc(C)on2)nc1C,-15%,0,-12%,-8%,0%[59 µM],9%
CC1CCN(C(=O)CC2C(=O)Nc3c2c(=O)n(C)c(=O)n3Cc2ccccc2)CC1 (centres undefined),-22%,1,-24%,2%,8.9µM*,-9%
Cc1ccc(NC(=O)CSc2nnc3nc(C)cc(C)n23)cc1,-9%,/,-12%,-2%,-1%[59 µM],/
CC(C)CCN1C(=O)c2ccc(C(=O)N3CCCCC3)cc2C1=O,/,/,/,/,15%[2.33 µM],/
Cc1oc(-c2ccc(Cl)cc2)nc1Cn1c(=O)cc(-c2ccccc2)c2c(C)nn(C)c21,-5%,/,-6%,-3%,-1%[59 µM],/
CCCCC[C@H](O)/C=C\[C@@H]1[C@H](O)CC(=O)[C@@H]1CCCCCCC(=O)O,/,-1,/,/,34%[21.5 µM],33%
CCOC(=O)N1CCN(C(=S)NC(=O)c2ccc(Br)cc2)CC1,-3%,1,1%,3%,50µM*,8%
CCOC(=O)c1cc2occc2n1CCCN1C(=O)c2ccccc2C1=O,-24%,-2,-28%,-4%,14µM*,-24%
